TRHR ag – activates the human TRH receptor; P34981; TRHR cells, calcium flux fluo-8, FDSS agonist mode; activation, % at 2 µM; 360,000 tested, 0.18% active; AID 493084; also: 0% is about no effect
Target sequence (P34981 whole entry, looked up): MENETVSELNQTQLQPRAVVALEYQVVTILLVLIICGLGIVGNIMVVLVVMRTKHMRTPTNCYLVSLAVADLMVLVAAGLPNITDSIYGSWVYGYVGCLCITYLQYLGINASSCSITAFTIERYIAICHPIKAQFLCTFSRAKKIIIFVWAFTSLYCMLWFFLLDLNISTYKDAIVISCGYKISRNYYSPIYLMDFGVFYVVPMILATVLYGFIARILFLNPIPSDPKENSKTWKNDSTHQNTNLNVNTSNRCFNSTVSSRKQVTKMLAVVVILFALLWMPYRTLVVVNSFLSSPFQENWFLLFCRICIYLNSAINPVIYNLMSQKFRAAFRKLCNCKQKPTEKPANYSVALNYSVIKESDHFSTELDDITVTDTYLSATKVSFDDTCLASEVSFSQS
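TRHR-expressing cells loaded with fluo-8 calcium dye; 23 nL library compound pin-transferred, kinetic FDSS fluorescence (Ex 480/Em 530) recorded about 180 s for agonist-induced calcium release, before a 10 nM TRH EC20 addition for potentiator mode.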
D1 antagonist – blocks dopamine activation of the human D1 receptor; P21728; HEK293 TREx D1 cells, calcium flux, dopamine EC80; hits give low values; activity change, negative = inhibition, % at 10 µM; 360,000 tested, 3.2% active; in the data active = activity change below about -30%; also: % is scaled to controls: 0 for no effect and ±100 for the full control effect
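Using tetracycline-induced force-coupled D1 Hek293 cells and a calcium dye, signals were followed for 180 s after compound, then for 180 s after EC80 dopamine, to detect inhibitors.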
D1 agonist – activates the human D1 dopamine receptor; P21728; HEK293 T-REx D1 cells, calcium flux, agonist mode; activation, % at 2 µM; 360,000 tested, 1% active; AID 504660; also: 0% is about no effect
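Tetracycline-induced HEK293 TREx D1 cells, force-coupled to calcium signalling, were dye-loaded with a no-wash calcium kit. Compound was pin-added after a 10 s baseline. Fluorescence was read kinetically at 1 cycle/s for 180 s, with calcium rises flagged as agonism.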
GRP78 ERSR act – ER stress response induction in glioma; Potency, µM, without a hit: at the top dose activation, usual class: activators; AID 602332; 420,000 tested, 0.02% active; U87-MG GRP78 promoter luciferase reporter, 16 h; active = well fitted activation curve with a large enough effect; also: potency is read from the fitted curve at half-maximal effect; series mostly up to about 76 µM; % of control where 0% means no effect; nearly all actives have a fitted effect of over 35% in size
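Stably transfected U87-MG human glioma cells carrying a GRP78-based luminescent sensor were seeded at 1000 cells/well, pin-dosed with compounds and incubated 16 h. Luciferase reagent was then added, and end-point luminescence was read after 10 min at room temperature.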
D1 PAM – enhances dopamine response at the human D1 receptor; P21728; HEK293 TREx D1 cells, calcium flux, dopamine EC20 potentiation; potentiation, % at 10 µM; 360,000 tested, 0.036% active; in the data active = potentiation above about 30%; also: 0% is about no effect
TRHR enhancer – allosterically enhances the human TRH receptor. P34981. enhancement, % at 2 µM. TRHR cells, fluo-8 calcium fluorescence, EC20 TRH enhancement. 360,000 tested, 0.66% active; in the data active = enhancement above about 30%; also: 0% is about no effect
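Enhancer read-out: after compound pinning and an initial kinetic agonist-mode read, an EC20 of TRH (10 nM final) was injected and fluo-8 calcium signal (Ex 480/Em 530) followed at 1 s/cycle for 100 cycles in TRHR-expressing cells.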
An asterisk follows results filed as active; / = no result given; ! = repeats disagree. An excerpt weighted towards active compounds, which were near 4% of everything screened. Rule as the data show it, unless noted: active = activation above about 30%; inactive = the rest.

SMILES	TRHR ag	D1 antagonist	D1 agonist	GRP78 ERSR act	D1 PAM	TRHR enhancer
CCOc1ccc(-n2nc3cc(C)c(N)cc3n2)cc1	1	-30*	0	-8%	-3	-6
COc1ccc(CNC(=S)NNC(=O)c2cc3ccccc3o2)cc1	0	3	0	-2%	-6	0
O=C(Nc1ccc(Cl)c(-c2nc3ccccc3[nH]2)c1)c1cccnc1	-1	-2	1	1%	-9	0
CCOc1cccc(C2C(C(=O)c3ccco3)=C(O)C(=O)N2c2nnc(C)s2)c1 (configuration not stated)	18	-2	25	0%	-2	-5
O=C1NC(=O)[C@@H]2C3c4ccccc4C=CN3[C@H](C(=O)c3cccs3)[C@H]12 (some centres not stated)	0	-70*	4	/	-10	3
O=C(COc1ccc(Cl)cc1Br)NNC(=O)C(=O)N1CCCCC1	0	-6	1	-2%	-6	-1
CCOc1ccc(CC(=O)C2C(=O)CCCC2=O)cc1OCC	0	-42*	5	-1%	-3	-5
CCn1c(=O)cc(SCC(=O)NCCN2CCN(Cc3ccccc3)CC2)c2ccccc21	0	-33*	0	-5%	-2	-3
Cc1cc(N2C(=O)C3CCC(c4ccccc4)CC3C2=O)no1 (configuration not stated)	0	/	1	-3%	-5	-6
COc1ccc(OC2C(=O)N(CCc3ccc(OC)c(OC)c3)C2c2ccc3c(c2)OCO3)cc1 (configuration not stated)	-1	-6	5	-3%	-5	-12
CSc1ccccc1-n1nnnc1SCc1ccccc1	-1	-6	46*	-2%	-1	11
CSCC[C@@H](N)C(=O)O	/	/	/	-2%	/	/
N#CC1=C(N)Oc2c(oc(CO)cc2=O)C1c1ccccc1[N+](=O)[O-] (configuration not stated)	1	-35*	0	1%	-7	-1
O=C1c2ccccc2C(=O)N1c1ncc(Cc2ccc(Cl)cc2)s1	2	-2	6	-1%	-11	1
COc1ccc(S(=O)(=O)NNC(=O)c2ccccc2-n2cccc2)cc1	0	-61*	1	-2%	-5	-3
COCCNC(=O)CN(C(=O)CCC(=O)Nc1ccccn1)c1ccc(F)cc1	0	0	3	-3%	-5	33*
CCCN(CC(=O)Nc1ccc(C(C)=O)cc1)CC(=O)Nc1ccccc1C	1	-5	2	-3%	-5	-4
CN(CCCNC(=O)Cn1cccc1C(=O)c1ccccc1)C1CCCCC1	1	-2	1	-2%	-3	-8
CCC(=O)Nc1ccc(OCc2nnc3c4ccccc4c(C)nn23)cc1	0	-15	3	-3%	5	-3
O=C(CN1CCN(c2cccc(C(F)(F)F)c2)CC1)NCc1ccccc1	0	-45*	2	-3%	-5	19
Cc1onc(-c2ccccc2Cl)c1C(=O)N1CCN(c2ncccn2)CC1	0	-2	6	-3%	-3	-1
O=C(Nc1ccc(CN2CCS(=O)(=O)CC2)cc1)c1ccc(C(F)(F)F)cc1	-1	-46*	14	-2%	-13	-5
O=C(NCCN1CCOCC1)C(=O)NCC1CCCO1 (configuration not stated)	0	16	5	-2%	-2	34*
COc1ccc(C(C)NC(=S)NCc2ccc(F)cc2)cc1 (configuration not stated)	2	-4	21	-2%	0	-9
CCN(CC)C(=O)CSc1ncnc2c1cnn2Cc1ccccc1	-1	-5	4	-4%	0	0
SMILES	TRHR ag	D1 antagonist	D1 agonist	GRP78 ERSR act	D1 PAM	TRHR enhancer
CCn1c(C)cc(/C=C2/SC(=O)N(CC(=O)N3CCCC3)C2=O)c1C	0	-11	-1	-2%	-8	11
CCOC(=O)C1=C(COC(=O)C(CC)c2ccccc2)NC(=O)NC1C (configuration not stated)	1	-36*	2	0%	-6	-7
COc1ccc(C(C)NC(=O)C2CCCO2)cc1OC (configuration not stated)	0	8	2	-4%	2	1
Cc1ccc(CNC(=O)CSCc2ccccc2F)cc1	-1	4	3	1%	-6	1
Cc1nc2ccc(S(=O)(=O)NC(C(=O)NC3CCCC3)C(C)C)cc2s1 (configuration not stated)	0	6	0	-1%	/	-2
CC(C)C1C(=O)CC(c2ccccc2)NC1c1ccccc1 (configuration not stated)	-1	-25	6	2%	-3	1
O=C(O)CC(C(=O)O)c1ccc(OCCCCOc2ccc(C(CC(=O)O)C(=O)O)cc2)cc1 (configuration not stated)	0	4	2	-1%	1	2
CN1CCN(CCc2nc3cc(NC(=O)c4ccco4)ccc3n2C)CC1	0	3	4	7%	7	1
COc1ccc(C(=O)Nc2ccccc2SCc2cc(=O)n3nc(C)sc3n2)cc1OC	0	30	1	0%	-3	-1
O=C(Cn1nc(Cl)nc1Cl)c1ccccc1	0	-14	-1	-3%	3	-6
COC(=O)c1ccc(COn2nnc3ccccc32)cc1	-1	-35*	4	2%	-5	-5
Cc1cc(C(=O)N2CCCC(C(=O)c3ccc(Cl)cc3C)C2)no1 (configuration not stated)	-1	-35*	1	-4%	7	15
O=C(O)c1ccc(Cn2c(SCc3cc(=O)n4cc(Br)ccc4n3)nc3ccsc3c2=O)cc1	1	-31*	1	/	5	-2
CCCCCCCCCCOC(=O)Cn1c(COc2ccccc2C)[n+](C)c2ccccc21	1	4	76*	-15%	-4	-7
COc1ccc(OCC(=O)NNC(=O)c2cc3ccccc3o2)cc1	0	-31*	0	-1%	-7	-1
CCOC(=O)c1cccc(NC(=O)c2cc3sccc3n2Cc2ccc(Cl)cc2)c1	-2	6	10	1%	-5	3
O=C(Nc1ccccc1)c1cc(C2CCCN(C(=O)c3ccccc3)C2)on1 (configuration not stated)	/	/	/	1%	/	/
COc1cc2c(cc1OC)C1C/C(=N\O)C(CC(C)C)CN1CC2 (configuration not stated)	0	-67*	0	-3%	-22	-2
NS(=O)(=O)c1ccc(CCNCc2ccccc2OCc2ccc(F)cc2)cc1	1	-40*	41*	-3%	-17	-16
CC(Sc1nc2scc(-c3ccccc3)c2c(=O)[nH]1)C(=O)NC(N)=O (configuration not stated)	0	-2	1	-1%	-3	1
